According to the supplement of paper PMC10127200:
Where a name gives a salt, the structure may show the parent alone.

Tests used:
Assay in all cases: Euclidean distance of Cell Painting phenotypic profile (signed KS, 77 features) to DMSO centroid (dimensionless distance); 5 or 10 uM (library dependent); higher = stronger phenotypic change vs DMSO (phenoactivity)
Conditions in all cases: 48 h
[1] = tested on: 786-O
Procedure, shortened: (§1)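 Harmony extracted 77 features from 20X confocal images (9 fields/well) of stained cells, scoring each as a signed Kolmogorov-Smirnov statistic against same-plate vehicle wells. The cells, five cancer lines and a healthy fibroblast line, had received library compounds for 48 h at 10 or 5 uM depending on library, with 0.1% DMSO final. Phenoactivity is the Euclidean distance from each plate-position-corrected, correlation-weighted, top-dose replicate-averaged profile to the median vehicle profile.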

[2] = tested on: A549
Procedure, shortened: as §1

[3] = tested on: DU145
Procedure, shortened: as §1

[4] = tested on: FB
Procedure, shortened: as §1

[5] = tested on: HEPG2
Procedure, shortened: as §1

[6] = tested on: OVCAR4
Procedure, shortened: as §1

| SMILES | Euclidean distance [1] | Euclidean distance [2] | Euclidean distance [3] | Euclidean distance [4] | Euclidean distance [5] | Euclidean distance [6] |
| --- | --- | --- | --- | --- | --- | --- |
| O=C1c2c(O)cccc2Cc2cccc(O)c21 [Dithranol] | 2.26 | 0.754 | 1.2 | 2.24 | 0.979 | 2.04 |
| CCCSc1nc(N[C@@H]2C[C@H]2c2ccc(F)c(F)c2)c2nnn([C@@H]3C[C@H](OCCO)[C@@H](O)[C@H]3O)c2n1 [Ticagrelor] | 0.66 | 1.41 | 1.07 | 0.885 | 0.977 | 1.37 |
| CC(C)(CO)[C@@H](O)C(=O)NCCCO [D panthenol] | 1.37 | 0.791 | 0.819 | 1.14 | 0.659 | 1.64 |
| c1ccc2[nH]c(-c3cscn3)nc2c1 [Thiabendazole] | 1.16 | 0.753 | 1.31 | 1.1 | 1.93 | 0.914 |
| NCCCC[C@@H]1NC(=O)[C@@H](Cc2ccccc2)NC(=O)[C@H](CC(=O)O)NC(=O)CNC(=O)[C@H](CCCN=C(N)N)NC1=O [Cyclo (-RGDfK)] | 2.63 | 1 | 2.08 | 0.709 | 3.57 | 2.1 |
| CCCCCOc1ccc(-c2cc(-c3ccc(C(=O)N[C@H]4C[C@@H](O)[C@@H](O)NC(=O)[C@@H]5[C@@H](O)[C@@H](C)CN5C(=O)[C@H]([C@H](O)CC(N)=O)NC(=O)[C@H]([C@H](O)[C@@H](O)c5ccc(O)c(OS(=O)(=O)O)c5)NC(=O)[C@@H]5C[C@@H](O)CN5C(=O)[C@H]([C@@H](C)O)NC4=O)cc3)no2)cc1 [Micafungin Sodium] | 1.25 | 1.24 | 1.1 | 1.25 | 1.15 | 1.27 |
| CCN(CC)CCCC(C)Nc1ccnc2cc(Cl)ccc12 (stereo not given) [Chloroquine Phosphate] | 3.74 | 3.04 | 2.7 | 4.77 | 3.32 | 3.09 |
| CN1CCN(C(=O)c2cc3cc(Cl)ccc3[nH]2)CC1 | 1.14 | 0.827 | 0.611 | 0.998 | 0.507 | 1.17 |
| C=CCc1ccc(O)c(-c2ccc(O)c(CC=C)c2)c1 [Honokiol] | 0.998 | 0.732 | 1.22 | 1.46 | 1.39 | 1.18 |
| CN(N=O)C(=O)NC1C(O)OC(CO)C(O)C1O (stereo not given) [Streptozotocin (STZ)] | 1.35 | 0.706 | 0.768 | 1.26 | 0.501 | 1.16 |
| CC(=O)NS(=O)(=O)c1ccc(N)cc1 [Sulfacetamide] | 1.08 | 0.619 | 1.45 | 1.07 | 0.298 | 1.01 |
| CCCCC(CC)CN1CN(CC(CC)CCCC)CC(C)(N)C1 (stereo not given) [Hexetidine] | 0.942 | 4.33 | 6.71 | 2.79 | 0.954 | 5.33 |
| CCOC(=O)C1=C[C@@H](OC(CC)CC)[C@H](NC(C)=O)[C@@H](N)C1 [Oseltamivir Phosphate] | 1.49 | 1.2 | 1.23 | 0.91 | 0.386 | 1.62 |
| C[C@@H]1CN(C(=O)c2ccc(NC(=O)c3cc(O[C@H](C)c4c(Cl)ccc(F)c4Cl)c(N)nn3)cc2)C[C@H](C)N1 [Ensartinib (X-396) dihydrochloride] | 5.01 | 4.53 | 3.15 | 4.29 | 3.74 | 3.35 |
| CCCCN(CCCC)CC(O)c1cc(Cl)cc2c1-c1ccc(Cl)cc1/C2=C/c1ccc(Cl)cc1 (stereo not given) [Lumefantrine] | 1.17 | 1.42 | 0.953 | 0.94 | 0.895 | 0.763 |
| CCCCC(=O)N(Cc1ccc(-c2ccccc2-c2nnn[nH]2)cc1)[C@H](C(=O)O)C(C)C [Valsartan] | 1.68 | 1.17 | 0.682 | 0.799 | 0.48 | 0.776 |
| CC(C)N(C[C@H]1O[C@@H](n2cnc3c(N)ncnc32)[C@H](O)[C@@H]1O)[C@H]1C[C@@H](CCc2nc3cc(C(C)(C)C)ccc3[nH]2)C1 | 0.867 | 0.931 | 1.3 | 1.28 | 0.884 | 0.955 |
| Cc1cn(-c2cc(NC(=O)c3ccc(C)c(Nc4nccc(-c5cccnc5)n4)c3)cc(C(F)(F)F)c2)cn1 [Nilotinib (AMN-107)] | 2.33 | 3.94 | 3.46 | 2.13 | 1.09 | 1.8 |
| CO/N=C(\C(=O)N[C@@H]1C(=O)N2C(C(=O)O)=C(COC(N)=O)CS[C@H]12)c1ccco1 [Cefuroxime sodium] | 0.996 | 0.519 | 0.747 | 0.81 | 1.48 | 1.04 |
| COc1cc2ncnc(Nc3ccc(F)c(Cl)c3)c2cc1NC(=O)/C=C/CN1CCCCC1 | 3.46 | 4.69 | 2.82 | 2.17 | 1.47 | 2.05 |
| COc1ccc2[nH]c([S@@+]([O-])Cc3ncc(C)c(OC)c3C)nc2c1 [Esomeprazole Sodium] | 1.75 | 1.36 | 1.05 | 0.915 | 1.26 | 1.34 |
| CC1CNc2c(cccc2S(=O)(=O)N[C@@H](CCCNC(=N)N)C(=O)N2CC[C@@H](C)C[C@@H]2C(=O)O)C1 (stereo not given in full) [Argatroban] | 0.618 | 0.352 | 0.62 | 0.896 | 0.99 | 0.903 |
| COc1cc(Nc2ncc3c(n2)-c2ccc(Cl)cc2C(c2c(F)cccc2OC)=NC3)ccc1C(=O)O [Alisertib (MLN8237)] | 2.85 | 3.22 | 2.99 | 3.08 | 2.23 | 2.8 |

| SMILES | Euclidean distance [1] | Euclidean distance [2] | Euclidean distance [3] | Euclidean distance [4] | Euclidean distance [5] | Euclidean distance [6] |
| --- | --- | --- | --- | --- | --- | --- |
| COC(=O)N[C@H](C(=O)N1CCC[C@H]1C(=O)Nc1ccc([C@@H]2CC[C@@H](c3ccc(NC(=O)[C@@H]4CCCN4C(=O)[C@@H](NC(=O)OC)C(C)C)cc3)N2c2ccc(C(C)(C)C)cc2)cc1)C(C)C [Ombitasvir (ABT-267)] | 1.9 | 1.76 | 1.29 | 1.1 | 1.24 | 1.26 |
| Oc1nc(-c2ccc(C(F)(F)F)cc2)nc2c1CSCC2 | 0.915 | 1.5 | 1.11 | 0.913 | 0.766 | 1.15 |
| NC(=O)N1c2ccccc2CC(=O)c2ccccc21 [Oxcarbazepine] | 2.18 | 1.39 | 1.26 | 1.19 | 1.13 | 1.57 |
| C[C@H](NC(=O)CCc1nc2ccccc2c(=O)[nH]1)c1ccccc1 | 1.42 | 1.74 | 1.13 | 1.04 | 1.15 | 1.27 |
| CCCCCCCCN=C(N)NC(N)=NCc1ccc(Cl)c(Cl)c1 [Olanexidine Hydrochloride semihydrate] | 5.91 | 4.86 | 6.25 | 6.15 | 3.98 | 5.78 |
| CC(C)(C)C(O)/C=C/c1ccc2c(c1)OCO2 (stereo not given) [Stiripentol] | 0.796 | 0.894 | 1.07 | 0.983 | 0.456 | 0.801 |
| Cc1cc(CC(C)CC(C)(C)C)n(O)c(=O)c1 (stereo not given) [Piroctone Olamine] | 2.93 | 3.56 | 4.37 | 3.73 | 3.88 | 4.49 |
| CNCc1ccc(-c2cc(-c3nc(-c4ccc(S(=O)(=O)C(C)C)cc4)cnc3N)on2)cc1 | 3.55 | 3.91 | 3.77 | 4.87 | 3.55 | 4.32 |
| CC(=O)O[C@@]12CO[C@@H]1C[C@H](O)[C@@]1(C)C(=O)[C@H](O)C3=C(C)[C@@H](OC(=O)[C@H](O)[C@@H](NC(=O)OC(C)(C)C)c4ccccc4)C[C@@](O)([C@@H](OC(=O)c4ccccc4)[C@H]21)C3(C)C [Docetaxel] | 3.54 | 2.71 | 3.65 | 2.64 | 2.16 | 2.64 |
| Cc1csc(-c2nnc(Nc3ccc(Oc4ncccc4-c4ccnc(N)n4)cc3)c3ccccc23)c1 | 3.06 | 3.22 | 2.83 | 2.44 | 2.61 | 3.01 |
| Nc1ncn([C@H]2C[C@H](O)[C@@H](CO)O2)c(=O)n1 [Decitabine] | 1.92 | 1.42 | 1.18 | 1.43 | 1.56 | 1.55 |
| C[C@H](Cc1cc2c(c(C(N)=O)c1)N(CCCO)CC2)NCCOc1ccccc1OCC(F)(F)F [Silodosin] | 2.28 | 1.27 | 1.57 | 2.6 | 2.41 | 1.57 |
| CC(C)NC[C@@H](C(=O)N1CCN(c2ncnc3c2[C@H](C)C[C@H]3O)CC1)c1ccc(Cl)cc1 | 2.01 | 1.92 | 1.44 | 2.24 | 1.1 | 1.13 |
| CNCCc1ccccn1 [Betahistine] | 1.31 | 0.763 | 0.72 | 1.01 | 0.628 | 0.854 |
| O=C(Oc1cc(S(=O)(=O)c2ccccc2)ccc1[N+](=O)[O-])c1ccc(Cl)cc1 | 1.76 | 1.8 | 1.4 | 1.14 | 1.96 | 1.27 |
| C[C@@H](O)[C@@H]1NC(=O)[C@H](CCCCN)NC(=O)[C@@H](Cc2c[nH]c3ccccc23)NC(=O)[C@H](Cc2ccccc2)NC(=O)[C@@H](NC(=O)[C@H](N)Cc2ccccc2)CSSC[C@@H](C(=O)N[C@H](CO)[C@@H](C)O)NC1=O [Octreotide Acetate] | 1.6 | 1.39 | 1.08 | 0.734 | 0.782 | 1.45 |
| O=c1cc(N2CCOCC2)oc2c(-c3ccccc3)cccc12 | 1.73 | 1.09 | 1.16 | 1.79 | 1.66 | 2.16 |
| CC1(C)S[C@@H]2[C@H](NC(=O)Cc3ccccc3)C(=O)N2[C@H]1C(=O)O [Benzylpenicillin potassium] | 1.15 | 0.89 | 1.18 | 0.93 | 0.711 | 1.48 |
| CC(C)(C)C(=O)Oc1ccc(S(=O)(=O)Nc2ccccc2C(=O)NCC(=O)O)cc1 [Sivelestat sodium tetrahydrate] | 0.925 | 0.568 | 1.32 | 1.57 | 0.892 | 1.28 |
| Cc1nc(Nc2ncc(C(=O)Nc3c(C)cccc3Cl)s2)cc(N2CCN(CCO)CC2)n1 [Dasatinib Monohydrate] | 3.41 | 3.76 | 6.08 | 3.53 | 2.09 | 4.26 |
| Nc1ccc(S(=O)(=O)Nc2cnc3ccccc3n2)cc1 [Sulfaquinoxaline sodium] | 0.778 | 0.727 | 1.65 | 1.36 | 0.697 | 0.684 |
| Cc1[nH]c(/C=C2\C(=O)Nc3ccc(S(=O)(=O)Cc4c(Cl)cccc4Cl)cc32)c(C)c1C(=O)N1CCC[C@@H]1CN1CCCC1 | 3.99 | 4.22 | 1.16 | 2 | 1.59 | 4.7 |
